Results filed as inconclusive are left out. Activity calls are given as the source filed them. Calls come from the whole dose curve; as a rule, active = well fitted inhibition curve with a large enough effect; inconclusive = small, poorly fitted or top-dose-only effect; inactive = flat fitted curve, though single readings scatter.
Assays:
Experiment in all cases: qHTS profiling for inhibitors of Plasmodium falciparum proliferation (AID 504749); note: nearly all actives have a fitted effect of over 60% in size
Settings in all cases: P. falciparum in erythrocytes, SYBR Green DNA, 72 h; series mostly up to 28.7 µM
CP192 = system: CP192
Summary of the method: (§1)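 Parasite proliferation within erythrocytes, 72 h exposure. Endpoint: SYBR Green I fluorescence after overnight lysis at room temperature. Controls: 0.29 uM artemisinin, DMSO.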

CP194 = system: CP194
Summary of the method: as §1

CP201 = system: CP201
Summary of the method: as §1

CP211 = system: CP211
Summary of the method: as §1

CP215 = system: CP215
Summary of the method: as §1

CP217 = system: CP217
Summary of the method: as §1

CP237 = system: CP237
Summary of the method: as §1

CP238 = system: CP238
Summary of the method: as §1

CP247 = system: CP247
Summary of the method: as §1

CP250 = system: CP250
Summary of the method: as §1

CP252 = system: CP252
Summary of the method: as §1

CP256 = system: CP256
Summary of the method: as §1

CP260 = system: CP260
Summary of the method: as §1

CP262 = system: CP262
Summary of the method: as §1

CP265 = system: CP265
Summary of the method: as §1

CP266 = system: CP266
Summary of the method: as §1

CP268 = system: CP268
Summary of the method: as §1

CP269 = system: CP269
Summary of the method: as §1

CP286 = system: CP286
Summary of the method: as §1

CP203 = system: CP203
Summary of the method: as §1

Measured: Potency
Potency is the fitted concentration of half-maximal effect.

NS(=O)(=O)c1cc2c(cc1Cl)NC(CSCc1ccccc1)=NS2(=O)=O
inactive: CP192 | CP194 | CP201 | CP211 | CP215 | CP217 | CP237 | CP238 | CP247 | CP250 | CP252 | CP256 | CP260 | CP262 | CP265 | CP266 | CP268 | CP269 | CP286

O=c1cc[nH]c(=O)[nH]1
inactive: CP192 | CP194 | CP201 | CP211 | CP215 | CP217 | CP237 | CP238 | CP247 | CP250 | CP252 | CP256 | CP260 | CP262 | CP265 | CP266 | CP268 | CP269 | CP286

O=C(CCCN1CCN(c2ccccn2)CC1)c1ccc(F)cc1
inactive: CP192 | CP194 | CP201 | CP211 | CP215 | CP217 | CP237 | CP238 | CP247 | CP250 | CP252 | CP256 | CP260 | CP262 | CP265 | CP266 | CP268 | CP269 | CP286

Cc1ncc(COP(=O)(O)O)c(C=O)c1O
inactive: CP192 | CP194 | CP201 | CP211 | CP215 | CP217 | CP237 | CP238 | CP247 | CP250 | CP252 | CP256 | CP260 | CP262 | CP265 | CP266 | CP268 | CP269 | CP286

CCCCc1ncc(/C=C(\Cc2cccs2)C(=O)O)n1Cc1ccc(C(=O)O)cc1
inactive: CP192 | CP194 | CP201 | CP211 | CP215 | CP217 | CP237 | CP238 | CP247 | CP250 | CP252 | CP256 | CP260 | CP262 | CP265 | CP266 | CP268 | CP269 | CP286

Oc1cn2c(n1)Nc1ccc(Cl)c(Cl)c1C2
inactive: CP192 | CP194 | CP211 | CP215 | CP217 | CP237 | CP238 | CP247 | CP250 | CP252 | CP256 | CP260 | CP262 | CP265 | CP266 | CP268 | CP269 | CP286

C#CCN(C)Cc1ccccc1
inactive: CP192 | CP194 | CP201 | CP211 | CP217 | CP237 | CP238 | CP247 | CP250 | CP252 | CP256 | CP260 | CP262 | CP265 | CP268 | CP269 | CP286

CN1CCCCC1CCN1c2ccccc2Sc2ccc(S(C)=O)cc21 (configuration not stated)
inactive: CP192 | CP201 | CP217 | CP247 | CP252 | CP262 | CP266
active: CP215 15.1 µM

CC(C)(C)C(=O)C(Oc1ccc(Cl)cc1)n1ccnc1 (configuration not stated)
inactive: CP256 | CP262 | CP266
active: CP203 13.5 µM | CP217 10 µM | CP237 7.08 µM

OCc1cc(C(O)CNCCCCCCOCCCCc2ccccc2)ccc1O (configuration not stated)
inactive: CP192 | CP194 | CP201 | CP217 | CP238 | CP247 | CP250 | CP252 | CP265 | CP266 | CP268 | CP269

Cc1c(O)cccc1C(=O)N[C@@H](CSc1ccccc1)[C@H](O)CN1C[C@H]2CCCC[C@H]2C[C@H]1C(=O)NC(C)(C)C
inactive: CP192 | CP211 | CP250 | CP262 | CP266

CCN(CC)CCNC(C(=O)OCCC(C)C)c1ccccc1 (configuration not stated)
inactive: CP211 | CP247 | CP250 | CP262 | CP266
active: CP203 9.53 µM | CP237 3.16 µM | CP265 8.91 µM

CC(CN1c2ccccc2Sc2ccccc21)N(C)C (configuration not stated)
inactive: CP192 | CP194 | CP201 | CP211 | CP217 | CP238 | CP247 | CP250 | CP252 | CP256 | CP262 | CP266 | CP268 | CP269 | CP286

CCOC(CN1CCN(CC(C)C(=O)c2ccccc2)CC1)c1ccccc1 (configuration not stated)
inactive: CP192 | CP201 | CP211 | CP215 | CP217 | CP238 | CP250 | CP252 | CP256 | CP260 | CP262 | CP266 | CP268 | CP269 | CP286

O=c1cc[nH]c(=S)[nH]1
inactive: CP192 | CP194 | CP201 | CP211 | CP217 | CP237 | CP238 | CP247 | CP250 | CP252 | CP256 | CP260 | CP262 | CP265 | CP266 | CP268 | CP269 | CP286

Source: PubChem BioAssay (NCATS)
